From the supplement of paper PMC7156485
± gives the standard deviation of the averaged measurements.

These compounds were tested on TDF (assay: cell number relative to DMSO (% of DMSO); higher = more cells (less growth inhibition / toxicity)). Settings: concentration: 10 µM; 24 h.
How it was run: (§1)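 Cells were seeded at 800 per well in 384-well plates with RPMI containing 10% FBS; both HCC1569 and TDF lines were used. Compounds were added at 10 µM for 24 h at 37 °C, in triplicate, before fixation in 3.7% formaldehyde and staining with a rabbit anti-H1.0 antibody, an AlexaFluor 647 secondary and DAPI. H1.0 nuclear intensity or cell number is reported as percent of the plate control using the median of replicates, and HCC1569 values were smoothed for positional effects.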
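For H1.0 immunofluorescence intensity relative to DMSO in this document: TDF is a line of transformed human dermal fibroblasts of mesenchymal origin.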
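For cell number relative to DMSO in this document: TDF denotes transformed human dermal fibroblasts of mesenchymal origin.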

SMILES	cell number
CC(C)CC(NC(=O)C(COC(C)(C)C)NC(=O)C(Cc1ccc(O)cc1)NC(=O)C(CO)NC(=O)C(Cc1c[nH]c2ccccc12)NC(=O)C(Cc1cnc[nH]1)NC(=O)C1CCC(=O)N1)C(=O)NC(CCCN=C(N)N)C(=O)N1CCCC1C(=O)NNC(N)=O (configuration not stated) [Goserelin]	105
CN(CCOc1ccc(CC(Nc2ccccc2C(=O)c2ccccc2)C(=O)O)cc1)c1ccccn1 (configuration not stated)	104
Br.CN1CCc2c(cc(O)c(O)c2Cl)C(c2cccc(Cl)c2)C1 (configuration not stated)	81.1
CC(C)(Oc1ccc(CCNC(=O)c2ccc(Cl)cc2)cc1)C(=O)O [Bezafibrate]	105
CC(=O)N1CCN(c2ccc(OCC3COC(Cn4ccnc4)(c4ccc(Cl)cc4Cl)O3)cc2)CC1 (configuration not stated) [Ketoconazole]	97.3 ± 15
Br.CN1CCc2cc(O)c(O)cc2C1Cc1ccc(O)c(O)c1.O.O.O (configuration not stated)	108
c1ccc(C2CN3CCSC3=N2)cc1 (configuration not stated) [Levamisole]	94.6
O=C(Nc1cccc2c(=O)cc(-c3nn[nH]n3)oc12)c1ccc(OCCCCc2ccccc2)cc1 [Pranlukast]	110
CCCCCCC=CCCCCCCCC(=O)O [9(E)-Hexadecenoic acid]	97.4
CC1COc2c(N3CCN(C)CC3)c(F)cc3c(=O)c(C(=O)O)cn1c23 (configuration not stated) [Levofloxacin]	100
O=C(O)c1cc(=O)c2ccccc2[nH]1 [Kynurenic acid]	106
O=C1NC(=O)c2c1c1c3ccccc3[nH]c1n1cncc21 [Isogranulatimide]	96.4

The compounds below were run on TDF (assay: H1.0 immunofluorescence intensity relative to DMSO (% of DMSO); higher = stronger H1.0 induction, active = 120 or more). Settings: concentration: 10 µM; 24 h.
How it was run: as §1

SMILES	H1.0 immunofluorescence intensity
COC1C=COC2(C)Oc3c(C)c(O)c4c(O)c(cc([O-])c4c3C2=O)NC(=O)C(C)=CC=CC(C)C(O)C(C)C(O)C(C)C(OC(C)=O)C1C.[Na+] (configuration not stated)	102 (inactive)
FC(F)(F)c1cc(NC(=S)Nc2ccc(Br)cc2-c2nn[nH]n2)cc(C(F)(F)F)c1	90.2 (inactive)
COc1ccc(C=C2c3ccccc3C(=O)c3ccccc32)cc1O [10-(3-hydroxy-4-methoxybenzylidene)-9(10H)-anthracenone]	189 (active)
O=C1NC(=O)C(c2cnc3ccccn23)=C1c1cn2c3c(cc(F)cc13)CN(C(=O)N1CCCCC1)CC2	138 (active)
N#CC(=C(N)Sc1ccc(N)cc1)c1ccccc1C(F)(F)F [MEK1/2 Inhibitor]	86 (inactive)
COc1ccccc1N1CCN(CC(O)COc2cccc3ccccc23)CC1.Cl.Cl (configuration not stated) [Naftopidil dihydrochloride]	101 (inactive)
O=C(NCCCCCCNC(=O)ON=C1CCCCC1)ON=C1CCCCC1	98 (inactive)
O=C(O)c1cc2cc(F)ccc2[nH]1 [5-Fluoroindole-2-carboxylic acid]	102 (inactive)
CC1=C(C)C(=O)C(CCCCC#CCCCC#CCO)=C(C)C1=O	104 (inactive)
Cn1c(=O)c2c(ncn2Cc2ccc(C(C)(C)C)cc2)n(C)c1=O	106 (inactive)
CCCCCCCCCCCC=CCC=CCCCC(=O)O [5(Z), 8(Z)-Eicosadienoic acid]	99.9 (inactive)
CCOc1ccc2c(c1)C(C)=CC(C)(C)N2 [Ethoxyquin]	96.1 (inactive)
CC(=O)C1CCC2C3CCC4=CC(=O)CCC4(C)C3CCC12C (configuration not stated) [Progesterone]	95.9 (inactive)
CC1(C)CCC2(C(=O)O)CCC3(C)C(=CCC4C5(C)CCC(O)C(C)(C)C5CCC43C)C2C1 (configuration not stated) [Oleanolic acid]	101 (inactive)
c1ccc2c(Cc3c[nH]c4ccccc34)c[nH]c2c1 [Diindolylmethane]	98.8 (inactive)
O=c1ccc2ccc(O)c(O)c2o1 [7,8-dihydroxy-2H-chromen-2-one]	96.2 (inactive)
S=C(NCc1ccc2c(c1)OCO2)N1CCN(c2ncnc3c2oc2ccccc23)CC1	103 (inactive)
CNC1C(OC2C(OC3C(O)C(O)C(N=C(N)N)C(O)C3N=C(N)N)OC(C)C2(O)C=O)OC(CO)C(O)C1O (configuration not stated) [Streptomycin]	96.7 (inactive)
CC1(C)CCCC(C)(C2CCC3(C)C2C(O)CC2C4(C)CCC(O)C(C)(C)C4CCC23C)O1 (configuration not stated) [Panaxadiol]	91.8 (inactive)
COc1cc2c(c(OC)c1OC)-c1c(cc(OC)c(OC)c1OC)C[C@](C)(O)[C@@H](C)C2	101 (inactive)
